The results in this text go back to PubChem BioAssay AID1326 (NMMLSC, 2008).

Out of some 190,000 compounds screened, about 130 (0.068%) were called active. Cut-off read from the data, not from the text of the source: active = inhibition above about 40%; inactive = the rest. The entries come from a sample that favours actives as a whole.

The target of this assay is ATP-dependent translocase ABCB1 (Homo sapiens) (UniProt P08183). Put plainly: ABCB1 efflux pump inhibitors, primary screen, cell-based, multiplex, flow cytometry, ABCG2 counter-screen (AID 1326).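 Note: 0% = vehicle and 100% = reference inhibitor; higher value means more JC-1 retained so stronger ABCB1 efflux block.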 Conditions: CCRF-Adr cells, JC-1 efflux, at 6.6 µM, hits give high values. Background: A flow cytometer gives signals particle by particle.
Sequence of ATP-dependent translocase ABCB1 (Homo sapiens) (P08183 whole entry, looked up): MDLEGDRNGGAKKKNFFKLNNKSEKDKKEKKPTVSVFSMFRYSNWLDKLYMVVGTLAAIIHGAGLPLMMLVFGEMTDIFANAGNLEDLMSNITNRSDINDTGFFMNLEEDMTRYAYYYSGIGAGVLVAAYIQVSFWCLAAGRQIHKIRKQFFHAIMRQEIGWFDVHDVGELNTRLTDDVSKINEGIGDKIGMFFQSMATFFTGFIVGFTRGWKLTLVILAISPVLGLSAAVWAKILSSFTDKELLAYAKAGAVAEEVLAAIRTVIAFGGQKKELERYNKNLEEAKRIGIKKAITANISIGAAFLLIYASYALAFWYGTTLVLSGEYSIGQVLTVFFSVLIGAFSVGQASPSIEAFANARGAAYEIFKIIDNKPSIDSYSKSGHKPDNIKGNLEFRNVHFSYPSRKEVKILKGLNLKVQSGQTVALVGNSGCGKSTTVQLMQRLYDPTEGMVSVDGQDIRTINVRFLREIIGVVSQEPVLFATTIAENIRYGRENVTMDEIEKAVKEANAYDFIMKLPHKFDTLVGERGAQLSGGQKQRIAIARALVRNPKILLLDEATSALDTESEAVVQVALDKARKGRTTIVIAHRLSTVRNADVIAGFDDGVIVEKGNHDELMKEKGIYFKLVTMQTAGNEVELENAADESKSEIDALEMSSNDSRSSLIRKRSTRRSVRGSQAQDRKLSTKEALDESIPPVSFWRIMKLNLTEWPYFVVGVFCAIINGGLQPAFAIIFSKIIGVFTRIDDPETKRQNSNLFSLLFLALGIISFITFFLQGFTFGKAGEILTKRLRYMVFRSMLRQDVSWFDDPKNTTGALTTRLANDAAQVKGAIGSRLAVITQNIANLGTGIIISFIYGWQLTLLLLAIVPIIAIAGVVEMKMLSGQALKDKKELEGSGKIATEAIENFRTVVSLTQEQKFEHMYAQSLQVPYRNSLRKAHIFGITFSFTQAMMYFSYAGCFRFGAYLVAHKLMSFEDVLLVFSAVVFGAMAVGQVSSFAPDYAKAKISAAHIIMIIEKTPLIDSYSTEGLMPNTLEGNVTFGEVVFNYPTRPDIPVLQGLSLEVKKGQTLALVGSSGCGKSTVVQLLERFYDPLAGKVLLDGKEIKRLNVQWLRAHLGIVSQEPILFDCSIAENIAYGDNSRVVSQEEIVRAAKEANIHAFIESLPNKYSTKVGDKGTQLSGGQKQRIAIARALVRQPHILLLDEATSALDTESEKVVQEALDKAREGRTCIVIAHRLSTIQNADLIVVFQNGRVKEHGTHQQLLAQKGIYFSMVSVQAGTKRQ
Usually inhibition stands for the relative decrease from the control value, in per cent. In the case of `CCCN1CNC(=S)N(CCc2ccccc2)C1`, the inhibition was 0.53% (inactive).
For the compound `N#Cc1c(NC(=O)c2ccc(N3CCOCC3)c([N+](=O)[O-])c2)sc2c1CCCC2`, the inhibition was 0.71% (inactive).
Then `COc1ccccc1NC(=O)c1cc(Cl)nnc1Cl`, with 1.04% (inactive).
Under `COc1ccccc1NC(=O)CCSc1nnc(-c2ccc(O)cc2)o1` stands 0.42% (inactive); under `O=S(=O)(c1ccc(-c2ccccc2)cc1)N1CCCC1`, 1.29% (inactive); under `Cc1cc(/C=C2/SC(=O)N(CC(=O)N3CCCC3)C2=O)ccc1N1CCOCC1`, 1.48% (inactive).
Regarding `O=C(O)c1cccc(NC(=O)c2cc(-c3cccc(Cl)c3)nc3ccccc23)c1`, the inhibition is -0.61% (inactive).
Under `CCC1CCCCN1S(=O)(=O)Cc1ccccc1Cl` (stereo not given) stands 2.08% (inactive); under `Cc1ccc(-n2c(SCC(=O)Nc3ncc(Cl)cc3Cl)nc3ccccc32)cc1`, 56.9% (active); under `C/C(CC1CC(C)(C)OC1=O)=N/Nc1nc(-c2ccccc2)cs1` (stereo not given), -0.4% (inactive).
Then `CCOCCCn1c(NN)nc2ccccc2c1=O`, with 0.54% (inactive); and `COc1ccc(C(=O)Nc2ccc(N3CCC(C)CC3)cc2)cc1Br`, with 1.32% (inactive); and `COC(=O)c1c(C(=O)OC)c(-c2cccc(C)c2)n2c1CS(=O)C2` (stereo not given), with 0.19% (inactive).
Then `COC(=O)c1ccc(OCC(O)CN(CCO)CC(O)Cn2ccc3ccccc32)cc1` (stereo not given), with 0.69% (inactive); and `N=C1C(c2nc3ccccc3s2)=C(O)CN1NC(=O)c1ccc([N+](=O)[O-])cc1`, with -0.23% (inactive); and `CCC(C)(C)NC(=O)C(c1cccc(OC)c1OC)N(CC(C)C)C(=O)CCC(=O)Nc1cc(C)on1` (stereo not given), with 1.31% (inactive).
In the case of `NC(=O)COC(=O)c1sc2cc(F)ccc2c1Cl`, the inhibition was -0.04% (inactive).
Then `CN(CC(=O)Nc1ccccc1F)CC(=O)Nc1ccccc1Br`, with -0.22% (inactive).
As to `O=C(N/N=C/c1sc(N2CCCCC2)nc1-c1cccs1)c1cccnc1`, the inhibition is -0.08% (inactive).
On to `Cc1ccc(C)c(-n2nnnc2SCC(=O)c2c(N)n(C)c(=O)n(C)c2=O)c1`, for which the inhibition is -0.82% (inactive).
Turning to `Cc1nn(CCOc2ccc(Br)cc2)c(C)c1[N+](=O)[O-]`, the inhibition was 1.06% (inactive).
Then `O=C(C1CCCO1)N1CCN(C(=S)NC2CC2)CC1` (stereo not given), with 0.55% (inactive); and `Cc1ccc2nc(-c3cccnc3)c(NC3CCCC3)n2c1`, with 1.9% (inactive).
Then `COC(=O)c1ccc(CSc2nncn2N)cc1`, with -0.7% (inactive).
Then `CCOC(=O)c1ccc(NC(=S)Nc2cc(C)cc(C)n2)cc1`, with 1.25% (inactive); and `CCS(=O)(=O)c1ccc(O)c(NC(=O)COc2ccc(Cl)cc2)c1`, with 0.2% (inactive); and `O=C(CN(C(=O)c1csnn1)c1cccc(F)c1)NCc1ccc(F)cc1`, with 1.22% (inactive).
`CCOc1ccc(C(=O)Nc2cccc(SC)c2)cc1`: the inhibition was 0.08% (inactive).
Under `Cc1cc(C)cc(NC(=O)N2CCCCCCC2)c1` stands 2.76% (inactive); under `CC(C)NC(=O)c1ccc(Cl)cc1Cl`, -0.21% (inactive).
Then `C=CCn1c(SCc2ccc(Cl)c(Cl)c2)nnc1C(CO)NC(=O)c1ccc(OC)cc1` (stereo not given), with 1.4% (inactive); and `COc1ccc(Cl)cc1NC(=O)[C@@H]1CCCN1C(=O)c1cccs1`, with 1.1% (inactive); and `CC(C)/C=N/NC(=O)c1cc(Br)ccc1O`, with 0.05% (inactive).
Under `COc1ccc(CN2CCNC(=O)C2CC(=O)N(C)Cc2ccccn2)cc1OC` (stereo not given) stands 0.3% (inactive); under `CC1CN(CCCOc2ccccc2-c2ccccc2)CC(C)O1` (stereo not given), 3.45% (inactive); under `O=C1CN(C(=O)CN2C(=O)NC3(CCCCC3)C2=O)c2ccccc2N1`, 0.2% (inactive).
Take `COC(=O)CCC(=O)N1CCCC(CO)(Cc2ccccc2)C1` (stereo not given): the inhibition was 0.1% (inactive).
Under `N#Cc1c(NC(=O)C2CCCO2)sc2c1CCCCC2` (stereo not given) stands 1.4% (inactive); under `O=S(=O)(c1ccccc1)c1nc(-c2ccccc2F)oc1NCc1cccnc1`, 5.26% (inactive); under `CN1CCN(C(c2cc3cc4c(cc3[nH]c2=O)OCCO4)c2nnnn2C2CCCC2)CC1` (stereo not given), 0.88% (inactive).
Then `COc1ccc(NS(=O)(=O)c2cc(NC(=O)C3CCCCC3)ccc2N2CCOCC2)cc1`, with 0.89% (inactive); and `CCC1SC(CC)C(=O)N(CC(=O)NC2CCCCC2)C1=O` (stereo not given), with 0.07% (inactive).
Under `CC(=O)Nc1ccccc1OC(C)C(=O)N1CCC(C)CC1` (stereo not given) stands 0.05% (inactive); under `CCCNCc1cc(OCC)c(OCC(=O)Nc2ccccc2)cc1Br`, 0.07% (inactive).
As for `CC1=CC(=C(C#N)c2nc3ccccc3s2)C=C(C)N1c1ccc(F)cc1F`, the inhibition was -0.7% (inactive).
Then `CCOc1ccc2nc(NC(=O)c3cc([N+](=O)[O-])ccc3N3CCOCC3)sc2c1`, with -1.41% (inactive).
With `CCC(=O)/C=C1\Sc2ccccc2N1CC`, the inhibition is 0.19% (inactive).
Then `Cc1ccccc1CSc1nnc(-c2ccccc2)c(=O)[nH]1`, with 0.19% (inactive); and `COc1ccc(CNC(=O)COC(=O)/C=C/c2ccc(S(=O)(=O)N3CCOCC3)cc2)cc1`, with -0.38% (inactive); and `O=C(COC(=O)c1ccccc1C(=O)N1CCN(c2ccccc2)CC1)NCc1ccccc1`, with 1.33% (inactive).
On to `O=C(CCS(=O)(=O)Cc1ccccc1)Nc1ccc2c(c1)OCCO2`, for which the inhibition is 0.73% (inactive).
Turning to `CS(=O)(=O)N1CCC(C(=O)N2CCN(c3ccccc3)CC2)CC1`, the inhibition is 0.86% (inactive).
With `CNC(=O)C(=O)N/N=C/c1ccccn1`, the inhibition is -0.01% (inactive).
Then `CNC(=S)N1CCC(NC(=O)C(Cc2ccc(F)cc2)NC(C)=O)CC1` (stereo not given), with 0.7% (inactive); and `Cc1nnsc1C(=O)Nc1cccc(Cl)c1C`, with 0.41% (inactive); and `COCCNC(=S)N/N=C/c1c(C)[nH]c2ccccc12`, with -0.55% (inactive).
Then `CS(=O)(=O)c1ccc2nc(NC(=O)c3ccc(Cl)nc3)sc2c1`, with 0.4% (inactive).
Regarding `C/C(=N/OC(=O)c1cccc(C(F)(F)F)c1)c1cnccn1`, the inhibition is -0.43% (inactive).
Regarding `CCC(CC)c1nnc(NC(=O)/C=C/c2ccco2)s1`, the inhibition is 0.26% (inactive).
Regarding `Cc1cccc(C)c1OCC(O)CN1CCCCC1` (stereo not given), the inhibition was 0.13% (inactive).
On to `COc1cccc(C(O)Cc2nc3ccccc3n2C)c1OC` (stereo not given), for which the inhibition is -0.47% (inactive).
Take `O=C1N/C(=N\N=C\c2ccco2)SC1Cc1ccc(F)cc1` (stereo not given): the inhibition was -0.31% (inactive).
Under `CCCCC(=O)Nc1ccc(C(=O)Nc2cc(C(F)(F)F)ccc2Cl)cc1` stands -0.36% (inactive).
Then `Cc1ccc(C)c(NC(=O)CCC(=O)N/N=C2/CC(=O)CC(C)(C)C2)c1`, with 0.24% (inactive).
For `C#CCOCCOCCOCCNc1nc(N2CCN(C(=O)[C@H](CCCCN)n3cc([C@@H](N)C(C)CC)nn3)CC2)nc(N2CCN(C(=O)[C@H](Cc3ccc(O)cc3)n3cc([C@@H](N)C(C)CC)nn3)CC2)n1` (stereo not given in full), the inhibition was 0.44% (inactive).
Consider `Cc1c(Cl)c([N+](=O)[O-])nn1CC(=O)NCC1CCCO1` (stereo not given), for which the inhibition was -0.1% (inactive).
Then `CC(C)OCCCNC(=O)c1ccc(C2SCC(=O)N2Cc2ccco2)cc1` (stereo not given), with 1.04% (inactive).
Then `CCc1ccc(Nc2nnc(SCC(=O)c3ccc4c(c3)NC(=O)CO4)s2)cc1`, with -0.13% (inactive); and `COC(=O)C(C(=O)Nc1cccc(Cl)c1C)C1CCCC1` (stereo not given), with -0.03% (inactive); and `COc1ccccc1N1CCN(/N=C\C(Br)=C\c2ccccc2)CC1`, with 0.81% (inactive).
Regarding `CCn1c(-c2cccnc2Cl)nc2cc(C)c(C)cc21`, the inhibition is 0.26% (inactive).
Then `CN(C)c1ccc(Nc2c3c4c(cccc4n(C)c2=O)C(=O)c2ccccc2-3)cc1`, with 13.5% (inactive); and `CN(c1ccccc1)S(=O)(=O)c1cc(C(=O)OCC(=O)N2CCN(C(=O)c3ccco3)CC2)ccc1Cl`, with 0.19% (inactive); and `NS(=O)(=O)c1ccc(CCNC(=O)c2ccc(Cl)cc2[N+](=O)[O-])cc1`, with 1.3% (inactive).
Then `CC(=O)c1ccc(NC(=O)CSC(=S)N2CCCC2)cc1`, with 0.83% (inactive); and `CSc1ncccc1C(=O)N1CCCC(CCC(=O)NCc2ccccc2F)C1` (stereo not given), with -0.56% (inactive).
Under `Cc1ccc(C(NC(=O)N2CCCC2)C(Cl)(Cl)Cl)cc1F` (stereo not given) stands 0.9% (inactive); under `CCCCN1C(=S)NC[C@@H]1C(C)CC` (stereo not given in full), 0.02% (inactive); under `CCC(C(=O)Nc1ccc(C(C)C)cc1)c1ccccc1` (stereo not given), 0.19% (inactive).
Take `Cc1ccccc1C1=NC(C(F)(F)F)(C(F)(F)F)c2c(n(-c3ccc(F)cc3)c(=O)[nH]c2=O)N1`: the inhibition was 0% (inactive).
Take `CCN(CC)CCNS(=O)(=O)c1ccc(/C=C/C(=O)O)cc1`: the inhibition is 0.17% (inactive).
Turning to `Cc1ccccc1-c1n[nH]c(=S)n1C`, the inhibition is -0.08% (inactive).
Under `CC1CCCN(CC(O)COc2ccc3c(c2)OCO3)C1` (stereo not given) stands 0.12% (inactive); under `CCn1c(SCC(=O)Nc2nccs2)nnc1-c1ccco1`, 0.22% (inactive).
Consider `NS(=O)(=O)c1cccc(NC(=O)CSc2nc3ccccc3n2-c2ccccc2)c1`, for which the inhibition is -1.23% (inactive).
Then `CC(C)(C)n1ncc2c(=O)n(Cc3ccc(Cl)cc3)cnc21`, with 0.59% (inactive); and `Cc1ccc(Nc2c(F)c(F)c(F)c(F)c2C(=O)O)c(C)c1`, with -0.24% (inactive).
For the compound `O=C(NNC(=S)NC(=O)c1cn(-c2ccccc2)nc1-c1ccccc1)c1ccncc1`, the inhibition was -0.12% (inactive).
On to `Cc1nc(S(=O)(=O)c2ccc(Br)cc2)nc2c1CCC2`, for which the inhibition is 0.58% (inactive).
Then `CCC(=O)/C(=C(/O)c1ccccc1)c1nc2ccccc2[nH]1`, with 0.14% (inactive); and `COCCn1c(C)cc(C(=O)CSc2nc3ccccc3c(=O)n2C(C)COC)c1C` (stereo not given), with 2.97% (inactive); and `Cc1ccc(C(=O)N/C(=C/c2cccnc2)C(=O)O)cc1`, with 0.02% (inactive).
Regarding `Cc1cc(C)cc(C(=O)NC(=S)Nc2ccc3[nH]c(=O)[nH]c3c2)c1`, the inhibition was -0.17% (inactive).
Then `O=C1c2cccc3c([N+](=O)[O-])ccc(c23)C(=O)N1CC1CCCO1` (stereo not given), with 0.98% (inactive).
Under `C=CCc1cccc2cc(C(=O)NC3CCCC3)c(=O)oc12` stands 1.75% (inactive).
